# Source: PubChem BioAssay AID1878 (Sanford-Burnham Center for Chemical Genomics, 2009)
# The whole screen tested about 1,000 compounds, of which about 200 (20%) were called active. Not all results are given here. Entries with a potency or affinity are not part of this list. Values without a mark were called inactive. Cut-off read from the data, not from the text of the source: active = inhibition above about 55%; inactive = the rest.
# Biological target: Dual specificity protein phosphatase 3 (Homo sapiens) (UniProt P51452)
# Sequence (P51452 whole entry, looked up): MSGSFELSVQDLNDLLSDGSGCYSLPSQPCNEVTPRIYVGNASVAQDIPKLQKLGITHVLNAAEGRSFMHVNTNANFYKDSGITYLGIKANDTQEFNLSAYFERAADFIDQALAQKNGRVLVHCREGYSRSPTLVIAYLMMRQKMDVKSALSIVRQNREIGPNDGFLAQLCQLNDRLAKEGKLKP
# Assay: VHR1 phosphatase inhibitors, biochemical (AID 1878)
# Settings: recombinant VHR phosphatase, fluorogenic substrate; at 13.3 µM; hits give high values
row,Compound,inhibition
1,CCC(=O)Nc1c(-c2ccc(Cl)cc2)c(=O)c2ccccc2n1C,-1.5%
2,O=C(Nc1ccnn1C1CCN(C2CCCC2)CC1)c1ccccc1,-11.4%
3,CCOC(=O)c1ccc(NCCc2ccc(OC)c(OC)c2)c(N)c1,33%
4,O=C(Nc1ccccc1C(=O)O)c1ccc2c(c1)C(=O)N(c1cccc([N+](=O)[O-])c1)C2=O,2.4%
5,CCOc1cccc(CN2CCCC(N3CCc4ccccc4C3)C2)c1O (configuration not stated),-11%
6,COc1cccc(CNC(=O)CCNS(=O)(=O)c2ccc3c(c2)oc(=O)n3C)c1,-4.6%
7,CC(C)(C)c1ccc2c(c1)OC(C(=O)N/N=C\c1ccc[nH]1)CO2 (configuration not stated),6.8%
8,S=c1nc(NCc2cccc(Cl)c2)c2ccccc2[nH]1,6.3%
9,CS(=O)(=O)C1=NSC2=NC(=O)/C(=C\c3cccn3-c3ccc(Cl)cc3)C(=N)N21,86.4% (active)
10,O=C(Nc1nnc(SCc2c(Cl)cccc2Cl)s1)c1ccc2ncsc2c1,66.9% (active)
11,Cc1csc(NC(=O)CCCC(=O)O)c1-c1nc2ccccc2s1,98.8% (active)
12,O=C(O)CSc1cc(NS(=O)(=O)c2cccc([N+](=O)[O-])c2)c2ccccc2c1O,1.4%
13,COc1cc(OC)nc(Oc2cc(C=O)ccc2OC)n1,19.7%
14,O=c1c2c(-c3cccc([N+](=O)[O-])c3)ccnc2[nH]n1-c1ccccc1,74.2% (active)
15,O=C(Nc1cccc(F)c1)c1ccc2ncsc2c1,-14.9%
16,CCC(C(=O)NCCCN1CCN(C)CC1)n1nc(C)n2c(cc3occc32)c1=O (configuration not stated),-10.7%
17,Cc1ccc(NC(=O)NC(=O)CN2CCN(c3ccc(O)cc3)CC2)c(C)c1,-13.5%
18,CCCC(CCC)C(=O)NC1CCN(Cc2ccccc2)CC1,-4.1%
19,C/C(=N\NC(=O)c1c(C)nc2ccccn12)c1ccccc1F,-12.4%
20,O=C(NC1CC2CCCC(C1)N2)c1ccccc1 (configuration not stated),-12.1%
21,CSc1ncc(C(=O)Nc2ccccc2C)c(C)n1,6.2%
22,O=C(CNC(=O)c1ccco1)Nc1ccc(Br)cc1,7%
23,Cc1nc2ccccc2c(=O)n1NC(=O)c1ccccc1,-2%
24,COc1cc(NC(=O)CSc2ncnc3sc4c(c23)CCCC4)c(C(=O)O)cc1OC,55.5% (active)

row,Compound,inhibition
1,Cc1ccc2oc(Nc3nc(-c4ccccc4)cc(=O)[nH]3)nc2c1,61.1% (active)
2,CN(C)S(=O)(=O)c1ccc(C(=O)N2CC(=O)Nc3ccc(F)cc3C2c2ccc(F)cc2)cc1 (configuration not stated),26.6%
3,O=C1C(Cl)=C(N2CCOCC2)C(=O)N1c1ccccc1F,-7.3%
4,O=c1[nH]c2ccccc2nc1/C=C/c1ccc(Cl)cc1,14.9%
5,COc1ccc(C(CC(=O)Nc2ncccc2C)N2Cc3ccccc3C2=O)cc1 (configuration not stated),-9.5%
6,O=C(CCC(=O)c1ccc(F)cc1)NCc1ccccc1C(F)(F)F,2.4%
7,COc1cc(NC(=O)CCc2nnc3ccc(N4CCCCC4)nn23)cc(OC)c1OC,-6.5%
8,CC(=O)OC1CC2(C)/C(=N\O)CCC2C2CCc3cc(O)ccc3C12 (configuration not stated),-5.1%
9,Cc1ccc(NC(=O)C2CCN(S(=O)(=O)c3ccc4c(c3)NC(=O)CO4)CC2)cc1,-0.8%
10,C/C(N)=C(/C#N)C(=O)COC(=O)c1cc(-c2ccc(Br)cc2)nc2ccccc12,-2.7%
11,Cc1ccc(S(=O)(=O)NCC(=O)N2CCc3ccccc3C2)cc1,7.4%
12,CNS(=O)(=O)c1cn(CC(=O)NCc2ccc(N(C)C)cc2)cc1S(=O)(=O)NC,5.7%
13,C[n+]1cccc(C(=O)Nc2ccccc2)c1,13.8%
14,CC1CC(C)CN(CCCNC(=O)CCC(=O)N2CC(C)Oc3ccccc32)C1 (configuration not stated),-2.6%
15,COc1ccc(C2CC(=O)C(C=NCCO)=C(O)C2)cc1 (configuration not stated),-0.8%
16,COc1ccc(N2CCN(c3ncnc4scc(-c5ccccc5)c34)CC2)cc1,16.6%
17,Nc1ccc2nc3c(=O)[nH]c(=S)[nH]c3nc2c1,61.5% (active)
18,COc1ccc(C2NN=C(c3ccc(C)cc3)S2)cc1 (configuration not stated),-9.5%
19,CCOc1ccc(S(=O)(=O)N2CCOCC2)cc1NC(=O)CSCC(=O)Nc1cccc(C)c1,-2.1%
20,Cc1ccc(C)c(NC(=O)C(c2ccccc2)N2CCOCC2)c1 (configuration not stated),6.5%
21,COc1ccc(OC)c(NC(=O)CCN2CCN(c3ccccc3OC)CC2)c1,6.9%
22,CC1(C)CC(NC(=O)C(c2ccccc2)c2ccccc2)CC(C)(C)N1,24%
23,COc1cc(CN2CCC(n3nccc3NC(=O)C3CCOC3)CC2)ccc1F (configuration not stated),-5.3%
